Results: PMC5540273 (PLoS ONE, 2017)

Tests used:
Conditions in all cases: concentration: 1 μM,replicates: in singlicate; n = 1
[1] = test system: T1, RSK4(Kin.Dom.1-N-terminal)
T1 construct: gene RPS6KA6

[2] = test system: T2, RSK4(Kin.Dom.2-C-terminal)
T2 construct: gene RPS6KA6

S6K1 = test system: S6K1
SBK1 = test system: SBK1
SGK2 = test system: SGK2
SGK3 = test system: SGK3
SGK = test system: SGK
SIK2 = test system: SIK2
SIK = test system: SIK
SLK = test system: SLK
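Note: KINOMEscan kinase panel screen.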

Q: For `Cn1ccc2ncnc(Oc3ccc(NC(=O)Nc4cnn(C(C)(C)C)c4)c(Cl)c3)c21`, which “%Inh” value [1] is on record?
A: 22%

Q: And the “%Inh” value [2]?
A: 0%

Q: And the “%Inh” value (S6K1)?
A: 1%

Q: And the “%Inh” value (SBK1)?
A: 0%

Q: And the “%Inh” value (SGK2)?
A: 12%

Q: And the “%Inh” value (SGK3)?
A: 2%

Q: What about the “%Inh” value (SGK) of the same compound?
A: 10%

Q: And the “%Inh” value (SIK2)?
A: 10%

Q: And the “%Inh” value (SIK)?
A: 14%

Q: And the “%Inh” value (SLK)?
A: 79%

Q: How did the “%Inh” value [1] turn out when `Cc1cccc2c(-c3ccncc3)c(-c3ccc(F)cc3)nn12.Cl` [GW461487] was run?
A: 21%

Q: And the “%Inh” value [2]?
A: 83%

Q: And the “%Inh” value (S6K1)?
A: 5%

Q: And the “%Inh” value (SBK1)?
A: 8%

Q: And the “%Inh” value (SGK2)?
A: 8%

Q: And the “%Inh” value (SGK3)?
A: 13%

Q: What about the “%Inh” value (SGK) of the same compound?
A: 0%

Q: What about the “%Inh” value (SIK2) of the same compound?
A: 0%

Q: What about the “%Inh” value (SIK) of the same compound?
A: 0%

Q: What about the “%Inh” value (SLK) of the same compound?
A: 15%

Q: Which results are given for `COc1cccc(OC)c1C(=O)Nc1cccc(-c2nn3ccccc3c2-c2ccnc(Nc3cccc(F)c3)n2)c1` [GSK361065]?
A: %Inh [1]: 0%; %Inh [2]: 12%; %Inh (S6K1): 0%; %Inh (SBK1): 0%; %Inh (SGK2): 26%; %Inh (SGK3): 65%; %Inh (SGK): 18%; %Inh (SIK2): 0%; %Inh (SIK): 25%; %Inh (SLK): 41%

Q: How did the “%Inh” value [1] turn out when `CN1CCN(CCCNc2nccc(-c3c(-c4ccc(F)cc4)nn4cc(C(N)=O)ccc34)n2)CC1` [GW622475] was run?
A: 0%

Q: What about the “%Inh” value [2] of the same compound?
A: 91.6%

Q: What about the “%Inh” value (S6K1) of the same compound?
A: 8%

Q: And the “%Inh” value (SBK1)?
A: 23%

Q: And the “%Inh” value (SGK2)?
A: 0%

Q: And the “%Inh” value (SGK3)?
A: 8%

Q: What about the “%Inh” value (SGK) of the same compound?
A: 0%

Q: And the “%Inh” value (SIK2)?
A: 9%

Q: What about the “%Inh” value (SIK) of the same compound?
A: 7%

Q: What about the “%Inh” value (SLK) of the same compound?
A: 63%

Q: How did the “%Inh” value [1] turn out when `Cc1n[nH]c2cc(Nc3ccnc(Nc4cccc(CN5CCOCC5)c4)n3)ccc12` [GW682569] was run?
A: 19%

Q: And the “%Inh” value [2]?
A: 16%

Q: And the “%Inh” value (S6K1)?
A: 0%

Q: And the “%Inh” value (SBK1)?
A: 0%

Q: And the “%Inh” value (SGK2)?
A: 0%

Q: And the “%Inh” value (SGK3)?
A: 17%

Q: And the “%Inh” value (SGK)?
A: 0%

Q: And the “%Inh” value (SIK2)?
A: 33%

Q: What about the “%Inh” value (SIK) of the same compound?
A: 46%

Q: And the “%Inh” value (SLK)?
A: 0%

Q: For `CC(C)S(=O)(=O)N1CCN(Cc2ccc3c(c2)nc(NC(=O)c2ccsc2)n3C[C@H](O)c2ccccc2)CC1` [GW635815], which “%Inh” value [1] is on record?
A: 54%

Q: And the “%Inh” value [2]?
A: 9%

Q: And the “%Inh” value (S6K1)?
A: 13%

Q: What about the “%Inh” value (SBK1) of the same compound?
A: 59%

Q: And the “%Inh” value (SGK2)?
A: 0%

Q: What about the “%Inh” value (SGK3) of the same compound?
A: 3%

Q: What about the “%Inh” value (SGK) of the same compound?
A: 0%

Q: And the “%Inh” value (SIK2)?
A: 19%

Q: And the “%Inh” value (SIK)?
A: 0%

Q: And the “%Inh” value (SLK)?
A: 33%

Q: With `COC(=O)c1cccc(NC(=O)NC2CCN(c3ccnc(NCc4ccc(F)cc4)n3)CC2)c1` [GSK1379860] as the compound, how does the “%Inh” value [1] read?
A: 0%

Q: And the “%Inh” value [2]?
A: 0%

Q: And the “%Inh” value (S6K1)?
A: 0%

Q: And the “%Inh” value (SBK1)?
A: 32%

Q: And the “%Inh” value (SGK2)?
A: 0%

Q: And the “%Inh” value (SGK3)?
A: 0%

Q: And the “%Inh” value (SGK)?
A: 0%

Q: And the “%Inh” value (SIK2)?
A: 0%

Q: What about the “%Inh” value (SIK) of the same compound?
A: 5%

Q: And the “%Inh” value (SLK)?
A: 2%
